# Compound activity as filed in PubChem BioAssay.
# In the library only some 1.8% were active in any assay of this set; here they are far more common.
# MBNL1 CUG block = inhibitors of human MBNL1 binding to CUG repeat RNA. Potency, µM (top dose mostly 57.5 µM), without a hit: at the top dose activity change, negative = inhibition, usual class: inhibitors. Q9NR56. 0.036% of 280,000 active. TR-FRET MBNL1-His/biotin-(CUG)12 binding, 665/545 ratio; active means well fitted inhibition curve with a large enough effect in the signal ratio, with a control signal flat, not every such curve was filed as active; inconclusive means small, poorly fitted or top-dose-only effect, or effect the other way, or a change in a side signal; inactive means no such curve, though single readings can be large or run the other way; the % refers to the signal ratio; further: potency means the concentration at half of the fitted maximal effect; on the % scale 0 is the no-effect control and ±100 the full control effect
# Target sequence (Q9NR56 whole entry, looked up): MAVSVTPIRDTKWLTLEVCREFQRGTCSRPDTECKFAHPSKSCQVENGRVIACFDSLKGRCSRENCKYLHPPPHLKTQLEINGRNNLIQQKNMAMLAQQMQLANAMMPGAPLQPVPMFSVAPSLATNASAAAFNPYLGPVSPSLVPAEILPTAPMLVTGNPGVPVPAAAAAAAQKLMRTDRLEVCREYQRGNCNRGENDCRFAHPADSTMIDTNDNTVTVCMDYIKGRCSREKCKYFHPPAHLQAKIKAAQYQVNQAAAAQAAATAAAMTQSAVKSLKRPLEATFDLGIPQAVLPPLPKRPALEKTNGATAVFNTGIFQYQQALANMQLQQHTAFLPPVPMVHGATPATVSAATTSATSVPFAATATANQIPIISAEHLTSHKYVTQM
#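 MBNL1-His + Biotin-(CUG)12, cpd titration 92 nM–58 uM; Tb anti-His Ab 0.055 ng/ul, SA-XL665 5 nM (final); 60 min RT; ratiometric 665/545 nm, Ex 340 nm; normalized to buffer and full-complex controls.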
# Mito fusion yeast = mitochondrial division inhibition or fusion activation; Potency, µM (top dose mostly 46.1 µM), for inactives: at the top dose growth rescue (activation), most hits filed as activators; S. cerevisiae fusion-defective mutant growth rescue, CellTiterGlo 48 h; 0.23% of 320,000 active; AID 485298; further: potency means the concentration at half of the fitted maximal effect; % of control where 0% means no effect; nearly all actives have a fitted effect of over 45% in size
#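 Read-out: ATP-based luminescence (CellTiterGlo, 10 min ambient) reporting growth of fusion-defective ts yeast after 48 hours at 37C on glycerol/ethanol YPEG medium in the presence of compound.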
# Glioma ERSR ind = induces the endoplasmic reticulum stress response in human glioma cells; Potency, µM, for the others: top-dose activation, hits mostly activators; 0.02% of 420,000 active; U87-MG GRP78 promoter luciferase reporter, 16 h; further: potency means the concentration at half of the fitted maximal effect; series mostly up to about 76 µM; % of control where 0% means no effect; nearly all actives have a fitted effect of over 35% in size
#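 ERSR induction read as luciferase luminescence (Bright-Glo, 10 min at room temperature) in stably transfected human U87-MG glioma cells exposed to compounds for 16 h, using GRP78 as sensor.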
# ClpP mod = qHTS Assay for Activators of ClpP | purified B. subtilis ClpP, FRET peptide cleavage, 20 min | Potency, µM (top dose mostly 57.5 µM), for inactives: top-dose activity change, negative = active | 1.9% of 340,000 active; active means well fitted falling curve with a large enough effect; inconclusive means small, poorly fitted or top-dose-only effect; inactive means no such curve, though single readings can be large or run the other way; further: potency means the concentration at half of the fitted maximal effect; the source files actives as falling curves though it sought activators and does not explain the sign; nearly all actives have a fitted effect of over 65% in size
# Target sequence (P80244 whole entry, looked up): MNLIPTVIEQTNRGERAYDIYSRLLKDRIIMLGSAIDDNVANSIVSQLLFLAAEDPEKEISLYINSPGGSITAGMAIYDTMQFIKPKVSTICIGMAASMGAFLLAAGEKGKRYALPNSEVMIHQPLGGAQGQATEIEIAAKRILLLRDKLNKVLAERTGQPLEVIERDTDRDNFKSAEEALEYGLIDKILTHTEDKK
#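 FRET quenching reversal measured ClpP activation: 10 microg/mL B. subtilis ClpP at pH 8 with the FRET-FV decapeptide, read at 430 nm after 320 nm excitation. The 20-min minus 0-min signal was scaled between DMSO/no-enzyme wells and ADEP (5.8 microM final).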
# AT treatment = potential ataxia-telangiectasia treatments restoring KAP-1 phosphorylation | F2112 A-T fibroblasts, KAP-1 phosphorylation AlphaLISA; neocarzinostatin DNA damage 30 min before lysis | 0.19% of 320,000 active | AID 485349 | Potency, µM (highest dose often 57.5 µM), for inactives: at the top dose activation, hits mostly activators; further: potency means the concentration at half of the fitted maximal effect; % of control where 0% means no effect; nearly all actives have a fitted effect of over 45% in size
#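 hTERT-immortalized A-T patient fibroblasts (F2112), 500 cells/well in OPTI-MEM, 1% FBS, got compounds for 60 min, then NCS for 30 min at 37C. Lysates were then assayed for phospho-KAP-1 by AlphaLISA (anti-pKAP1 donor, anti-KAP1 acceptor beads), 6 hr at 25C.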
# TCR activator = activates T cell receptor signaling; primary human leukocytes, anti-CD3, IL-2 HTRF, 48 h; Potency, µM (doses to about 9.22 µM), inactives show at the top dose activation of IL-2 secretion, actives largely listed as activators; 330,000 tested, under 10 active; further: % of control where 0% means no effect
#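 Using a-CD3 beads without co-stimulation, primary human leukocytes were exposed to compounds for 48 hr. An HTRF IL-2 kit measured the cytokine, with europium-to-d2 energy transfer producing emission at 665nm upon 320nm excitation.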
# Active calls of the source: *; ? = inconclusive; nt = not tested or not shown; [ ] = another dose, or the depositor's remark. Unless noted, the call rests on the fitted dose curve; in most records, active means well fitted curve in the direction sought with a large enough effect; inconclusive means small, poorly fitted or top-dose-only effect, or another doubt; inactive means no such curve, though single readings can be large; an effect the other way counts as inactive or inconclusive.
SMILES,MBNL1 CUG block,Mito fusion yeast,Glioma ERSR ind,ClpP mod,AT treatment,TCR activator
CSCC[C@H](NC(=O)[C@H](CC(C)C)N(C)C(=O)[C@@H]1CCCN1C(=O)[C@H](Cc1ccccc1)NC(=O)[C@H](Cc1ccccc1)NC(=O)CCC(C)N)C(=O)O (some centres not stated),nt,nt,2%,nt,nt,nt
CCCCC1C(C#N)=C(C)NC2=C1C(=O)CC(C)(C)C2 (configuration not stated),12%,0%,-4%,13µM*,9%,2%
NNC(=O)c1cccc(S(=O)(=O)Nc2cc(Cl)ccc2Cl)c1,-10%,7%,3%,nt,28µM*,-3%
CCCCC(=O)Nc1cc(N(C)C)nc2ccccc12,5%,0%,-2%,8.9µM*,0%,7%
COc1cc(=O)n2c(c1C(=O)N(C)Cc1cscn1)CCN(C(=O)c1ccc(C)c(C)c1)CC2,nt,nt,-4%,nt,nt,nt
COc1ccc(/C=C/C(=O)NCC2Cc3cccc(-c4nc(C)cnc4C)c3O2)cc1OC (configuration not stated),nt,nt,-3%,nt,nt,nt
Cn1ncc([N+](=O)[O-])c1C(=O)Nc1ccc2c(c1)OCCO2,?,1%,-9%,32µM*,4%,-2%
Cc1cc(=O)oc2cc(OCC(=O)NCc3cccnc3)ccc12,9%,-1%,-1%,25µM*,4%,-1%
COc1cccc(CN2CCN(c3ccc(F)cc3)C2=O)c1,-1%,8%,4%,nt,12%,5%
CCCc1ccc(OCC(=O)Nc2sc3c(c2C(=O)OCC)CCC(C(C)(C)C)C3)cc1 (configuration not stated),nt,nt,0%,-3%,nt,nt
COc1cc(=O)n2c(c1C(=O)NCc1ccco1)CCN(C(=O)c1c(F)ccc(F)c1F)CC2,nt,nt,2%,nt,nt,nt
CCS(=O)(=O)Nc1ccccc1C(N)=O,-3%,3%,2%,nt,-1%,-1%
CC(C)(C)n1ncc2c(=O)n(Cc3ccc(Cl)c(F)c3)cnc21,nt,nt,-3%,nt,nt,nt
CSc1nc2nccc(-c3ccc(-c4ccccc4)cc3)n2n1,?,5%,2%,28µM*,3%,-7%
COC(=O)c1cc(CNC(=O)c2cccc(N(C)C)c2)cc(NC(=O)c2ccccc2Cl)c1,nt,nt,-7%,nt,nt,nt
CCN1C(=O)c2cccc3c(N)ccc(c23)C1=O,?,2%,5%,-10%,40µM*,-7%
CC(=O)Nc1ccc(N(CC(O)Cn2c3ccccc3c3ccccc32)S(=O)(=O)c2ccc(C)cc2)cc1 (configuration not stated),nt,3%,-4%,-1%,-2%,2%
COc1ccc2oc(C(=O)OCC(=O)N3CC(C)CC(C)C3)c(C)c2c1 (configuration not stated),nt,8%,-4%,14µM*,2%,8%
CCN1CCCC1CNCc1cc2c(OC)c(OC)c(OC)cc2nc1N(C)C (configuration not stated),nt,nt,0%,nt,nt,nt
O=C(c1ccc(Cl)cc1)N1CCC(C(=O)N2CCCc3ccccc32)CC1,4%,-2%,-2%,32µM*,13%,-4%
Cc1c(Cl)cccc1Nc1ccccc1C(=O)O,-3%,-7%,?,-1%,3%,-5%
CCOC(=O)c1c(-c2ccc(F)cc2)csc1NC(=O)c1c(-c2ccccc2)noc1C,-4%,-3%,-1%,20µM*,-1%,1%[46.1 µM]
Cc1cc(C(=O)NCc2ccccc2)c(=O)[nH]c1C,6%,-1%,-2%,80%,19%,2%
Cc1cc(=O)oc2cc(NC(=O)[C@H](CCCCN)NC(=O)[C@H](CC3CCCCC3)NC(=O)OCC3c4ccccc4-c4ccccc43)ccc12,nt,nt,-3%,nt,nt,nt
CCC1CN(CC(=O)NC(C)CO)Cc2cc(OC)ccc2O1 (configuration not stated),nt,nt,-6%,nt,nt,nt
SMILES,MBNL1 CUG block,Mito fusion yeast,Glioma ERSR ind,ClpP mod,AT treatment,TCR activator
CCOC(=O)C1=C(C)NC2=C(C(=O)C(C(=O)OCC)C(c3ccco3)C2)C1c1ccccn1 (configuration not stated),6%,0%,-3%,32µM*,8%,-20%
O=C(COC(=O)c1cccc2ccccc12)Nc1ncc(C(F)(F)F)cc1Cl,-9%,-1%,-3%,35µM*,nt,-2%
COc1ccc(-c2nc(CSCC(=O)NC3CCCc4ccccc43)c(C)o2)cc1OC (configuration not stated),6%,22%,-7%,28µM*,nt,-1%
COc1cc(=O)n2c(c1C(=O)N(C)Cc1ccsc1)CCN(Cc1cnn(C)c1C)CC2,nt,nt,-2%,nt,nt,nt
O=C(Nc1ccc(-c2nc3ccccc3[nH]2)cc1)c1ccccc1NS(=O)(=O)c1ccc(F)cc1,-4%,-5%,-4%,35µM*,-1%,-1%[46.1 µM]
CCCn1c(CN2CCN(c3ccc(OC)cc3)CC2)nc2c1c(=O)[nH]c(=O)n2C,nt,nt,-8%,-20%,nt,nt
CCCOc1ccc(-c2nnc(-c3ccco3)o2)cc1,12%,-1%,-13%,40µM*,17%,3%
O=C(Nc1ccc(-c2nc3cccnc3s2)cc1)c1cccnc1Cl,?,13%,-6%,nt,14µM*,-24%
COc1ccc(NC(=O)CCc2nnc3n(CC(C)C)c(=O)c4ccccc4n23)cc1,nt,nt,-2%,-2%,nt,nt
COCc1ccc(CN2CCOc3ccc(C4=CCCCC4)cc3C2)o1,nt,nt,0%,nt,nt,nt
CC(C)(C)n1ncc2c(=O)n(Cc3ccccc3Cl)cnc21,nt,nt,5%,nt,nt,nt
CC(=O)N1c2c(cc(Br)cc2S(=O)(=O)NCC2COc3ccccc3O2)CC1C (configuration not stated),-11%,6%,40µM*,-1%,3%,-4%
O=C(Cc1ccccc1)Nc1cccc(-c2nc3ncccc3o2)c1,-2%,-5%,-6%,28µM*,-9%,8%
O=S1(=O)NC2CCCCCN2c2ccc(F)cc21 (configuration not stated),0%,1%,-5%,28µM*,16%,3%
COc1ccc2oc(C(=O)OCC(=O)N(C)C3CCS(=O)(=O)C3)c(C)c2c1 (configuration not stated),nt,-8%,-3%,10µM*,2%,7%
Cc1cccc(Cn2c(NCCO)nc3c2c(=O)n(C)c(=O)n3C)c1,-6%,-2%,-3%,0%,32µM*,-2%
CCOC(=O)c1c(-c2ccccc2Cl)cn2ccccc12,24%,9%,0%,25µM*,19%,1%
Cn1cc(C(=O)N/N=C/c2ccc3c(c2)OCO3)c2ccccc21,?,0%,3%,nt,22µM*,-7%
COCC(=O)Nc1nc2n(n1)C(c1ccccc1)CC(c1ccc(OC)cc1)N2 (configuration not stated),4%,1%,-4%,25µM*,6%,-5%
COc1ccccc1NS(=O)(=O)c1cc(NC(=O)c2ccncc2)ccc1N1CCOCC1,-25%,7%,-3%,25µM*,13%,1%[46.1 µM]
COCC(=O)Nc1cc(C(=O)N2CCN(C)C(c3ccccc3)C2)c2c(c1)nc(-c1ccncc1)n2C (configuration not stated),nt,nt,1%,nt,nt,nt
CCN(CC)c1ccc(/C=N/NC(=O)Cc2cccs2)cc1,21%,-5%,2%,28µM*,3%,0%[46.1 µM]
COCC(=O)Nc1nc2n(n1)C(c1ccc(OC)cc1)CC(c1ccc(OC)cc1)N2 (configuration not stated),-1%,-1%,-4%,-2%,-3%,-20%
